# High-throughput results (PubChem BioAssay)
# SK-BR-3 tox 24h: SK-BR-3 proliferation inhibitors; viability, % at 10 µM; hit rate 0.47% among 41,000; SK-BR-3 viability, CellTiter-Glo ATP luminescence, 24 h; stronger effect = lower value;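 active = viability at or below the median of all test compounds minus 3 SD, in both replicates if run twice, cut at about 45% in these data; inconclusive = duplicate replicates that disagree with each other; inactive = viability above that cutoff in every replicate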;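 also: 100% = median untreated cell wells and 0% = median positive control drug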
# Her2 expr inh: lowers expression of human Her2 kinase | P04626 | SKBR-3 HER2 protein level, AlphaScreen, 18-24 h; stronger effect = lower value | HER2 level % of control, % at 10 µM | hit rate 0.69% among 65,000 | AID 645;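 active = HER2 level under 5% of the carrier-only control; inconclusive = no clear call, values can overlap the other calls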;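 also: 100% = DMSO carrier and 0% = 500 nM PU-H71 HSP90 inhibitor; lower value means stronger loss of Her2 protein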
# Target sequence (P04626 whole entry, looked up): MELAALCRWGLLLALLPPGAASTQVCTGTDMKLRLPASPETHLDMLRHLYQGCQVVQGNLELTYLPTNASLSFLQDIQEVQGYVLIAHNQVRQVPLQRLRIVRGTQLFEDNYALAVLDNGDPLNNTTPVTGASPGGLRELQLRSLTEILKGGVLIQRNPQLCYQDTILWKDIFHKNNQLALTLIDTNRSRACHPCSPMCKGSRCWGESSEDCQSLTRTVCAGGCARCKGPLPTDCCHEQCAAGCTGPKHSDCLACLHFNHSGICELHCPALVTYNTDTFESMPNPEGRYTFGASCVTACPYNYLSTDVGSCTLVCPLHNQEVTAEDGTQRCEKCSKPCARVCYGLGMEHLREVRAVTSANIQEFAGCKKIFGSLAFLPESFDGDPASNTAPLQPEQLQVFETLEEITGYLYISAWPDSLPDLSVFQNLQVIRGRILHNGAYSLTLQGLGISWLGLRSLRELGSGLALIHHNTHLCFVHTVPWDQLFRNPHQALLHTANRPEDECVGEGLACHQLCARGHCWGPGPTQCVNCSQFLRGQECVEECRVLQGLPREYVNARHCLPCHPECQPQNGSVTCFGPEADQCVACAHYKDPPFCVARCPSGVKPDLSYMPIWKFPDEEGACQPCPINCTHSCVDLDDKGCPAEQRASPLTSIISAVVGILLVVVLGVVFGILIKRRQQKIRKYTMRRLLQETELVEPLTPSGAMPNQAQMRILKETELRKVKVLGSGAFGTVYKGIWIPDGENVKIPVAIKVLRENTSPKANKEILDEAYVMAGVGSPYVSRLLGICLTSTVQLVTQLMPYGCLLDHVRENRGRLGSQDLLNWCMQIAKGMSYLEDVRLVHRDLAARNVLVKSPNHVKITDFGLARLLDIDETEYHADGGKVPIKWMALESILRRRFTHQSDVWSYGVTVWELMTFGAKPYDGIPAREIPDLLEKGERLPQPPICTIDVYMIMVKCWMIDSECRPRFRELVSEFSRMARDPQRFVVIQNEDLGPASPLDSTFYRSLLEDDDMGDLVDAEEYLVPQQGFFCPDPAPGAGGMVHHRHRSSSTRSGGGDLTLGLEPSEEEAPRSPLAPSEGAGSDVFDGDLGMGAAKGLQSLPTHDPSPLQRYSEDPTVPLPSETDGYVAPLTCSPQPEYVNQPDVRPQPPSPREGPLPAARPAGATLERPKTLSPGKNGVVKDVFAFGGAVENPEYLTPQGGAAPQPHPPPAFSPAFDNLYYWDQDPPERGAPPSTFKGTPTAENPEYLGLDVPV
# Jurkat tox 60K: cytotoxicity toward Jurkat cells; hit rate 1.2% among 56,000; Jurkat E6.1 viability, ATP luminescence, 48 h; inhibition, % at 4 µM;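 active = inhibition above the mean inhibition of all tested compounds plus 3 SD, cut at about 28% in these data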
# * hit, by the source's call; ? = inconclusive; / = no result given. In the library only some 1.9% were active in any assay of this set; here they are far more common.
SMILES,SK-BR-3 tox 24h,Her2 expr inh,Jurkat tox 60K
O=C1CC(=O)CC(c2ccccc2Cl)C1,/,132,-4
CN(C1CCS(=O)(=O)C1)S(=O)C12CC3CC(CC(C3)C1)C2 (stereo unspecified),86,100,-12
Oc1ccc(Cl)cc1CNc1ccc(Br)cn1,100,102,56*
O=C(c1ccc(CS(=O)(=O)c2cccc(C(F)(F)F)c2)o1)N1CCN(c2ccccn2)CC1,/,86,8
Cc1noc(C)c1COc1cccc(C(=O)OCC(=O)N2CC(=O)Nc3ccccc32)c1,/,94,84*
COCCCN1C(=O)c2[nH]nc(-c3ccccc3O)c2C1c1cccc(Cl)c1 (stereo unspecified),103,56,90*
C=CCn1c(=O)/c(=C/c2cc(OC)c(OC)c(OC)c2)s/c1=C(/C#N)c1nc2ccccc2n1C,40*,80,/
Cn1c(=O)c(C(=O)c2ccccc2)nc2ccccc21,104,146,4
CC1CCc2cc(F)ccc2N1C(=O)CN1C(=O)c2ccccc2C1=O (stereo unspecified),102,138,6
COc1cc(C2C(C#N)=C(C)NC3=C2C(=O)c2ccccc23)cc(OC)c1OC (stereo unspecified),85,27,100*
Oc1ccc(CN2CCN(Cc3ccccc3)CC2)c2cccnc12,/,104,-4
Cc1ccc2c(c1)c1c3n2CCN(C(=O)CN2CCN(C)CC2)C3CCC1 (stereo unspecified),89,75,6
CCCCCCOC(=O)C(C#N)c1nc2ccccc2nc1N1CCN(C)CC1 (stereo unspecified),4.9*,-4.8*,0
CCOc1ccc(NS(=O)(=O)c2ccc3c(c2)oc(=O)n3C)cc1,101,174,2
CCOc1cc(C(=O)N2CCN(c3ccc(C(C)=O)cc3)CC2)cc(OCC)c1OCC,101,98,-2
C[C@@H]1C[C@H]2[C@@H]3CCC4=CC(=O)C=C[C@]4(C)[C@@]3(F)[C@@H](O)C[C@]2(C)[C@H]1C(=O)CO,115,105,/
CCN1CCCC1CN(Cc1cc2ccc(C)c(C)c2[nH]c1=O)C(=O)Nc1ccccc1OC (stereo unspecified),/,98,3
C=CCn1cnc2c(c1=O)c1nc3ccccc3nc1n2/N=C/c1cccc(OC)c1OC,105,96,0
CC(=O)Nc1ccc(S(=O)(=O)c2ccc(N)cc2)cc1,162,90,-3
CC1CCc2cccc3c2N1c1cc(C#N)c(C#N)cc1O3 (stereo unspecified),82,99,-8
C=CCn1c(Cc2csc(N)n2)nnc1SCC(=O)OCC,95,124,-7
CS(=O)(=O)N1CCc2cc(-c3csc(NC(=O)Cc4cccs4)n3)ccc21,97,80,70*
COc1ccc(C(=O)Nc2cccc(C)c2)cc1,/,116,1
COc1ccc2c(c1OC)C(=O)OC2Nc1ccccn1 (stereo unspecified),96,65,11
Cc1cc2ccccc2c(=O)n1CC(=O)NCC(=O)N1CCN(c2ccccc2)CC1,/,91,2
SMILES,SK-BR-3 tox 24h,Her2 expr inh,Jurkat tox 60K
CCOC(=O)N1CCN(c2cc3[nH]c(=S)[nH]c3cc2F)CC1,97,111,-8
C=CCn1c(COc2ccc(CC)cc2)nnc1SC/C(O)=C(\C#N)c1nc2ccccc2[nH]1,29*,70,/
Cc1ccc(C2NC(=O)NC3=C2CCc2ccccc23)cc1 (stereo unspecified),91,94,7
Cc1c(C(=O)N2CCN(c3ccccc3)CC2)sc2ncnc(N3CCN(c4ccccc4)CC3)c12,/,93,6
COc1cccc(N2CC(C(=O)Nc3ccc(C(=O)OC(C)C)cc3)CC2=O)c1 (stereo unspecified),71,83,-1
COc1ccc(-n2nnc3c(SCC(=O)Nc4ccc5c(c4)OCCO5)ncnc32)cc1,/,-7.2*,-2
COc1ccccc1C1CC(=O)Nc2cc3c(cc21)OCCO3 (stereo unspecified),98,19,92*
Cc1onc(-c2ccccc2)c1C(N)=O,95,98,0
Cc1ccc(-c2noc(C3CCCN(C(=O)c4c(F)cccc4F)C3)n2)cc1 (stereo unspecified),28*,0.1*,-4
COc1ccc(NC(=O)C2CC(=O)OC2(C)C)cc1 (stereo unspecified),91,101,-4
[O-][N+]1=c2ccc(Nc3ccccc3)cc2=NC12CCCCC2,46,-17*,9
COc1cc2[nH]c(=O)n(CCCCCC(=O)N3CCN(c4ccccc4)CC3)c(=O)c2cc1OC,85,131,/
CCC(=O)Nc1ccc(OC)cc1OC,92,109,-3
CC(=O)N1c2c(cc(Br)cc2S(=O)(=O)N2CCN(C(=O)c3ccco3)CC2)CC1C (stereo unspecified),78,128,/
N=c1c2c(n(Cc3ccc(Cl)cc3)c3c1CCC3)CCC2,70,61,88*
O=C(c1n[nH]c(=O)c2ccccc12)N1CCN(c2ccccc2)CC1,75,-20*,4
Clc1ccc(C2=Nn3c(nnc3-c3n[nH]c4c3CCC4)SC2)cc1,76,62,92*
COc1ccc2[nH]c(=O)c(CN(CCN(C)C)C(=O)NCc3ccccc3)cc2c1,/,117,/
COCC(=O)N(Cc1cc2cc(OC)ccc2[nH]c1=O)c1ccc(C)cc1,/,147,4
COc1cc(C(Nc2ccccn2)c2ccc3ccc(C)nc3c2O)cc(OC)c1O (stereo unspecified),140,27,71*
O=C(OCCCCN1C(=O)c2ccccc2C1=O)c1n[nH]c2ccccc12,/,94,0
COc1ccc(Br)cc1CNc1ccc(O)cc1,90,98,5
O=C(CCSc1nc(-c2ccco2)cc(C(F)(F)F)n1)Nc1ccc2c(c1)OCO2,72,95,10
COc1cc(NC(=O)c2cccs2)c(OC)cc1NC(=O)c1ccco1,92,92,19
CC(=O)/C(CN1CCCCC1)=N\O,84,91,-1
SMILES,SK-BR-3 tox 24h,Her2 expr inh,Jurkat tox 60K
CC(=O)Nc1ccc(S(=O)(=O)/N=C2\SCCN2S(=O)(=O)c2ccc(NC(C)=O)cc2)cc1,/,112,-2
CN(C)c1nc(Nc2ccc(Cl)cc2)nc(OCC#N)n1,92,67,6
CC(=O)Nc1c(O)n(C)c2ccccc12,98,128,-3
COc1ccc(C2(O)CCN(CCCCOc3ccccc3)CC2)cc1,/,113,-3
CCSc1ccc2nnc(-c3ccc(F)cc3)n2n1,/,65,6
Cc1ccc(C(=O)N2CCN(c3ccccc3)CC2)cc1C,89,109,4
Cc1ccc(C2NC(=O)c3ccccc3N2)s1 (stereo unspecified),/,78,75*
CCN1CCc2c(C#N)c(N3CCCCC3)nc(N3CCOCC3)c2C1,119,-22*,/
C=CCn1c(SCc2nc3ccccc3c(=O)[nH]2)nnc1-c1cc2cc(Cl)ccc2o1,?,3.3*,-9
Cc1c(C(=O)NCCc2ccccc2)oc2ccc(S(=O)(=O)N3CCOCC3)cc12,91,186,/
C=CCN(C(=O)c1ccccc1)c1ccc(OC)cc1,/,87,49*
Cc1ccc(C)c2[nH]c(=O)c(CN(CCCN(C)C)C(=O)NCc3ccccc3)cc12,44*,107,9
O=C(Nc1cccc2cccnc12)c1cccnc1,/,90,-4
COc1ccccc1N1CCN(c2nc(N)c(C#N)c(CC#N)c2C#N)CC1,114,75,/
COc1cccc(C2CC(=O)Nc3cc4c(cc32)OCCO4)c1OC(C)C (stereo unspecified),/,68,10
Cc1cnc(C(=O)Nc2cccc3cccnc23)cn1,72,80,84*
O=S(=O)(CCSc1nc2ccccc2o1)c1nc2ccccc2s1,?,-14*,64*
Cc1cc(NS(=O)(=O)c2ccc(NC(=O)Cc3cccs3)cc2)no1,97,81,-2
O=C(Cn1cccc1)NCc1cccs1,/,75,-2
